Screening data from PubChem BioAssay.
Only some compounds are listed: those with a hit (about 2% of all), similar ones and a draw of the others.
APOBEC3A inh: human APOBEC3A DNA deaminase inhibition; P31941; recombinant A3A, FAM/TAMRA ssDNA deamination fluorescence; inhibition, % at 20 µM; 330,000 tested, 0.41% active; AID 493011;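 active = at least 40% inhibition at 20 µM here, with at most 30% in a related deaminase screen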;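 also: plate controls were A3A with DMSO for no effect and wells lacking A3A enzyme for full effect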
Target sequence (P31941 whole entry, looked up): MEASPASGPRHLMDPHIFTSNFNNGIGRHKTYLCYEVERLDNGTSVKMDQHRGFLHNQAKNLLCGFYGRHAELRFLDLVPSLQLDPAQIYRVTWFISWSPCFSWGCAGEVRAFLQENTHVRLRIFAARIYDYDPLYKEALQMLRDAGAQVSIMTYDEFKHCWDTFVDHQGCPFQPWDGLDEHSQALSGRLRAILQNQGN
NALP1 yeast inh: inhibitors of NALP1 inflammasome in yeast; S. cerevisiae NALP1/ASC/caspase-1 growth, X-gal OD620, 72 h; inhibition, % at 10 µM; 280,000 tested, 0.61% active; AID 2071; in the data active = inhibition mostly above about 24%, no sharp cut-off; inactive = mostly below about 32%
A3G deaminase: blocks human APOBEC3G single-stranded DNA deamination; recombinant A3G, ssDNA deamination FAM/TAMRA fluorescence; inhibition, % at 20 µM; 330,000 tested, 0.28% active; AID 493012;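 active = inhibition of at least 40% at 20 µM, with no more than 30% in the related APOBEC3A deaminase screen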;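 also: plate controls were DMSO wells with A3G for no effect and wells lacking A3G enzyme for full effect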
HGIII-sPLA2 inh: Blocks human group III sPLA2 activity. Q9NZ20. QFRET BODIPY PC-A2 liposome hydrolysis, fluorescence. inhibition, % at 12.2 µM. 370,000 tested, 0.56% active. AID 743126;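 active = inhibition above mean plus 3 SD of compounds lying within the high and low control bounds, cut at about 19% in these data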;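 also: 0% = median of test compound wells and 100% = no enzyme DMSO wells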
Fh CTSL1 inh: cathepsin L1 inhibition, PFM18AAP counter-screen | AID 1906 | inhibition, % at 5.96 µM | 300,000 tested, 0.49% active | recombinant F. hepatica cathepsin L1, Z-Leu-Arg-MCA fluorescence;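 active = inhibition above the mean of all tested compounds plus 3 SD, set per screening campaign, cut at about 17% in these data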;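 also: 0% = plate median of test compound wells and 100% = 1 µM Z-Phe-Ala-diazomethylketone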
APOBEC3G confirm: confirmation of human APOBEC3G DNA deaminase inhibitors. shares compounds with A3G deaminase. recombinant A3G ssDNA deaminase, UDG/FAM-TAMRA fluorescence. inhibition, % at 20 µM. 890 tested, 72% active. AID 493152;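 active = inhibition reaching a set limit in any replicate at 20 µM, the limit being 80% of the first screen's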
UDG A3G counter: inhibits E. coli UDG, flagging false APOBEC3G inhibitors; AID 504715; inhibition, % at 20 µM; UDG counterscreen, FAM/TAMRA oligo fluorescence; shares compounds with A3G deaminase; 710 tested, under 10 active;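 active = compounds giving 40% or more inhibition at 20 µM in any one of the three replicates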;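 also: plate controls were DMSO wells with UDG and oligo for no effect and DMSO wells lacking both for full effect; inhibitors lower the FAM signal released by uracil excision and alkaline cleavage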
Target sequence (P12295 whole entry, looked up): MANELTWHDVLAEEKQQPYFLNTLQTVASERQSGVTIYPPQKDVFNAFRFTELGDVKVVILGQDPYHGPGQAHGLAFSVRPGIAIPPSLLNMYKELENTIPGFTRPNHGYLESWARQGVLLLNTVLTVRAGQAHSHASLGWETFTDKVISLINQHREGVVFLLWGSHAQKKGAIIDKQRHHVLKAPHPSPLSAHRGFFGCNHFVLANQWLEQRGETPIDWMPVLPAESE
sPLA2 confirm: human GIII-sPLA2 inhibition, confirmation. shares compounds with HGIII-sPLA2 inh. recombinant hGIII-sPLA2, BODIPY PC-A2 QFRET fluorescence. inhibition, % at 12.2 µM. 2,000 tested, 34% active. AID 743280;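 active = mean inhibition across triplicates above the hit cutoff set in the earlier primary screen, cut at about 19% in these data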;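 also: 0% = enzyme with DMSO and 100% = DMSO wells lacking enzyme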
535nm interf: 535nm fluorescence interference, HGIII-sPLA2 counter-screen | BODIPY FL product fluorescence interference, QFRET | shares compounds with HGIII-sPLA2 inh | AID 743282 | inhibition, % at 12.2 µM | 2,000 tested, 8.5% active;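 active = average inhibition above the solvent-only control mean plus 3 SD, cut at about 6% in these data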;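 also: 0% = DMSO with substrate plus product and 100% = DMSO with substrate alone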
BODIPY interf DR: 535nm optical interference dose response, HGIII-sPLA2 counter-screen. shares compounds with HGIII-sPLA2 inh. BODIPY FL product fluorescence interference, cell-free. IC50, µM. 240 tested, under 10 active. AID 743455;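 active = IC50 at or below 10 µM; inactive = IC50 above 10 µM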
An asterisk follows results filed as active.

Screening CCN(CC)c1ccc(NC(=O)c2ccccc2Br)cc1S(=O)(=O)Nc1ccccc1OC returned APOBEC3A inh 6, NALP1 yeast inh 8, A3G deaminase 34, HGIII-sPLA2 inh -1 and Fh CTSL1 inh -1.
`CCn1c(-c2cc3c(C(F)(F)F)nn(C)c3s2)n[nH]c1=S` gave APOBEC3A inh -8, NALP1 yeast inh -7, A3G deaminase 41*, HGIII-sPLA2 inh 20*, Fh CTSL1 inh 0, APOBEC3G confirm 63*, UDG A3G counter -2, sPLA2 confirm 34*, 535nm interf 1 and BODIPY interf DR >122.
For COC(=O)[C@]12C[C@H](CC(=O)NCCc3ccccc3OC)C(=O)N(Cc3cccc4ccccc34)C1=C[C@H](C1CCCC1)O[C@@H]2C the results were HGIII-sPLA2 inh -8.
For CCc1ccc(NC(=O)Cn2cnc3c(=O)n(C)c(=O)n(C)c32)cc1 the results were APOBEC3A inh 69, NALP1 yeast inh 4, A3G deaminase 34, HGIII-sPLA2 inh 0 and Fh CTSL1 inh 1.
CCCc1nc2c(=O)n(C)c(=O)nc-2n(C)n1 was read as NALP1 yeast inh -4 and HGIII-sPLA2 inh 0.
Cc1ccc(/C=N/n2c(-c3cccnc3)n[nH]c2=S)s1 was read as APOBEC3A inh -2, NALP1 yeast inh 13, A3G deaminase 55*, HGIII-sPLA2 inh 28*, Fh CTSL1 inh 1, APOBEC3G confirm 71*, UDG A3G counter 2, sPLA2 confirm 19* and 535nm interf -4.
Screening CCCNC(=O)CN(c1cccc(F)c1)S(C)(=O)=O returned APOBEC3A inh 5, NALP1 yeast inh 14, A3G deaminase -1, HGIII-sPLA2 inh 20*, Fh CTSL1 inh 0, sPLA2 confirm -4 and 535nm interf 2.
For CC(C)c1cc(C(=O)NNC(=S)NCc2ccco2)c(O)c(C(C)C)c1 the results were APOBEC3A inh -4, NALP1 yeast inh -2, A3G deaminase -5, HGIII-sPLA2 inh 51*, Fh CTSL1 inh -2, sPLA2 confirm 57*, 535nm interf 4 and BODIPY interf DR >122.
Cc1ccc(OCC(=O)Nc2cc(S(=O)(=O)N3CCCCC3)ccc2C)c([N+](=O)[O-])n1 was read as APOBEC3A inh 2, NALP1 yeast inh 39, A3G deaminase -3, HGIII-sPLA2 inh 21*, Fh CTSL1 inh -4, sPLA2 confirm 3 and 535nm interf -14.
Screening O=C(CCSCCc1ccccn1)Nc1cc(F)ccc1F returned APOBEC3A inh -3, NALP1 yeast inh 39, A3G deaminase -7, HGIII-sPLA2 inh 19*, Fh CTSL1 inh 0, sPLA2 confirm 1 and 535nm interf -7.
For C=CCN(CC#CCN(C)C(=O)c1cccn1C(=O)OC(C)(C)C)Cc1ccc(OC)cc1OC the results were HGIII-sPLA2 inh 6.
For Nc1ccc(Oc2cc(N)cc(Oc3ccccc3)c2)cc1 the results were APOBEC3A inh -3, NALP1 yeast inh 9, A3G deaminase -5, HGIII-sPLA2 inh 23*, Fh CTSL1 inh -1, sPLA2 confirm 10 and 535nm interf -2.
Screening Cc1cc(C)c2c(=O)n(CC(=O)Nc3ccc(Cl)cc3)sc2n1 returned APOBEC3A inh -7, A3G deaminase 82*, HGIII-sPLA2 inh -4, Fh CTSL1 inh 1, APOBEC3G confirm 93* and UDG A3G counter 0.
Cc1cccc(NC(=S)NNC(=O)c2ccco2)c1 was read as APOBEC3A inh 2, NALP1 yeast inh 6, A3G deaminase 2, HGIII-sPLA2 inh 17 and Fh CTSL1 inh -4.
Cc1ccc(N=Nc2cc(C)ccc2O)c(C)c1 was read as APOBEC3A inh 1, NALP1 yeast inh 3, A3G deaminase -5 and HGIII-sPLA2 inh 9.
For CCOc1ccccc1NC(=O)c1oc2ccccc2c1NC(=O)C1CC1 the results were APOBEC3A inh -4, NALP1 yeast inh 19, A3G deaminase -7, HGIII-sPLA2 inh 3 and Fh CTSL1 inh -1.
For CCOc1ccc(CCNC(=O)C2CCN(c3nnc(-n4cccc4)s3)CC2)cc1OCC the results were APOBEC3A inh 3, NALP1 yeast inh 0, A3G deaminase 1, HGIII-sPLA2 inh -1 and Fh CTSL1 inh 6.
For Cn1cccc1/C=N/n1c(-c2ccccc2)n[nH]c1=S the results were APOBEC3A inh -3, NALP1 yeast inh 7, A3G deaminase 43*, HGIII-sPLA2 inh 11, Fh CTSL1 inh 0, APOBEC3G confirm 81* and UDG A3G counter -3.
For CCCN1CCCCC(NC(=O)c2c(F)cccc2F)C1=O (centres undefined) the results were HGIII-sPLA2 inh 3.
Screening CN(C)c1ccc(C(=S)Nc2ccccc2)cc1 returned APOBEC3A inh 2, NALP1 yeast inh 23, A3G deaminase -1, HGIII-sPLA2 inh 22*, Fh CTSL1 inh 1, sPLA2 confirm 21* and 535nm interf 3.
For COc1ccc(/C=C2\C(=O)NCC(=O)N2Cc2ccccc2)cc1 the results were APOBEC3A inh -2, NALP1 yeast inh 26, A3G deaminase -4, HGIII-sPLA2 inh -12 and Fh CTSL1 inh -4.
COc1ccccc1NS(=O)(=O)c1ccc(O)cc1 was read as APOBEC3A inh 1, NALP1 yeast inh 6, A3G deaminase 81*, HGIII-sPLA2 inh -4, Fh CTSL1 inh 2 and APOBEC3G confirm 3.
For Cc1cc(=O)n2nc(-c3ccccc3)sc2c1C#N the results were APOBEC3A inh -3, NALP1 yeast inh 12, A3G deaminase 55*, HGIII-sPLA2 inh 14, Fh CTSL1 inh 1, APOBEC3G confirm 69* and UDG A3G counter 3.
For COc1ccc(S(=O)(=O)N(CC(=O)Nc2ccc3c(c2)OCO3)c2ccccc2OC)cc1 the results were APOBEC3A inh -3, NALP1 yeast inh -2, A3G deaminase -4, HGIII-sPLA2 inh 1 and Fh CTSL1 inh 1.
Screening Cc1cccc2sc(=S)[nH]c12 returned HGIII-sPLA2 inh 24*, sPLA2 confirm 20* and 535nm interf -4.
Screening Cc1cccc(NC(=O)CN2C(=O)S/C(=C\c3ccc(-c4cccc(C(=O)O)c4C)o3)C2=O)c1 returned APOBEC3A inh 6, NALP1 yeast inh 8, A3G deaminase 4, HGIII-sPLA2 inh 0 and Fh CTSL1 inh 0.
